High-throughput results from PubChem.
Peg3 prom inh-1: Peg3 promoter activity inhibition; HeLa PEG-Prom luciferase reporter, luminescence, overnight; inhibition, % at 20 µM; 1.7% of 360,000 active; AID 588405;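 active = inhibition of at least 50% at 20 µM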
CF NFkB block: blocks PAF-induced NF-kB reporter in cystic fibrosis cells; KKLEB NF-kB-GFP reporter, GFP fluorescence overnight; inhibition, % at 5 µM; 0.86% of 360,000 active; AID 588850;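 active = at least 50% inhibition at 5 µM, scaled per plate between neutral and stimulator controls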;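 also: PAF is a Pseudomonas aeruginosa culture filtrate used as stimulus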
TROY signal inh: blocks TROY-dependent signaling in reporter cells | 0.98% of 360,000 active | AID 1347056 | inhibition, % at 10 µM | Q293 LMP1-TROYcd NF-kB luciferase reporter, 4 h;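 active = compounds whose plate-normalised and pattern-corrected inhibition of the luciferase reporter signal at the single screening dose is 50% or more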
KKLEB tox: counter-screen for CF NF-kB inhibitors: cytotoxicity. KKLEB CF airway cells viability, ATPlite luminescence, overnight; active compounds read low; cells stimulated with P. aeruginosa culture filtrate. activity change (cytotoxicity), % at 5 µM. 0.36% of 360,000 active. AID 602141;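 active = corrected activity change at or below -50% at 5 µM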
TWEAK-Fn14 inh: blocks TWEAK-Fn14 interaction in a reporter cell assay | TWEAK-stimulated Fn14 reporter cells, luciferase luminescence, 8 h | inhibition, % at 10 µM | 2% of 360,000 active | AID 1159606; in the data active = inhibition above about 50%
HIF-2a inh: inhibitors of HIF-2a | inhibition, % at 18.8 µM | 786-0 RCC cells HIF-2a reporter, luciferase luminescence, overnight | 0.72% of 360,000 active;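 active = inhibition of the luminescence signal of 40% or more relative to plate controls, in a single-dose primary screen at 18.75 µM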
Peg3 prom inh-2: confirmation of Peg3 promoter inhibitors | 84% of 1,300 active | AID 602417 | HeLa PEG-Prom luciferase reporter, luminescence, overnight | shares compounds with Peg3 prom inh-1 | inhibition, % at 20 µM;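 active = at 20 µM dose, 40% or more inhibition averaged across four replicates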
Mdm2-MdmX confirm: Mdm2/MdmX (human) interaction inhibition, confirmed | 99% of 740 active | inhibition, % at 8 µM | shares compounds with HIF-2a inh | SaOS-2 split-luciferase Mdm2/MdmX complementation, luminescence;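 active = mean inhibition of the luminescence signal across two replicates at or above 26 percent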
Target sequence (O15151 whole entry, looked up): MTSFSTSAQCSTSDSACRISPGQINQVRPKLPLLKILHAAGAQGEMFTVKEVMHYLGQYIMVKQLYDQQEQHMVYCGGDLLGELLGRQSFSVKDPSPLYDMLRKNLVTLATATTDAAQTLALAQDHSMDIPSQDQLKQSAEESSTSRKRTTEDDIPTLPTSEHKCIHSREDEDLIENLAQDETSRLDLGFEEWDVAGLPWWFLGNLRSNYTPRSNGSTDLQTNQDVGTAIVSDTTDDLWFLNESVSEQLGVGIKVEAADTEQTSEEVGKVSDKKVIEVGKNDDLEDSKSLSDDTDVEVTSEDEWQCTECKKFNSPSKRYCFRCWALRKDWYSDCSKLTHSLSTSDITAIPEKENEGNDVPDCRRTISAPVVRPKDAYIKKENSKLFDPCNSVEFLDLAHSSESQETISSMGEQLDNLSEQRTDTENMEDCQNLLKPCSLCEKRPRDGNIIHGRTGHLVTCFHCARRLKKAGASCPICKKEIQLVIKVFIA
Target sequence (Q00987 whole entry, looked up): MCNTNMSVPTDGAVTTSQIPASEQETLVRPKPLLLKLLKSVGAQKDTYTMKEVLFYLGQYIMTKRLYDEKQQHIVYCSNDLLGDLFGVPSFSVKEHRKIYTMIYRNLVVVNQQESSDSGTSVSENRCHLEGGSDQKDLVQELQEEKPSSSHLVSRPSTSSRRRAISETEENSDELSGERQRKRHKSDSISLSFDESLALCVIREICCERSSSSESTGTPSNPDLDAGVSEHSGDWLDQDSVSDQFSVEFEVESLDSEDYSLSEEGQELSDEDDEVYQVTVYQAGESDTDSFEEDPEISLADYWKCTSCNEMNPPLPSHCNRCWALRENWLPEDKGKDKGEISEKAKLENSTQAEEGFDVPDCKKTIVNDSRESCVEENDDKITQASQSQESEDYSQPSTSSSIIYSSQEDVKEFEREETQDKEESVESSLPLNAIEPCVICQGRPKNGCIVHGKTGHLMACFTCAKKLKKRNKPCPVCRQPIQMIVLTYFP
HIF-2a conf: HIF-2a inhibition, single concentration confirmation | shares compounds with HIF-2a inh | 56% of 1,800 active | inhibition, % at 18.8 µM | 786-0 RCC cells, HIF-2a luciferase reporter luminescence, overnight;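 active = mean inhibition across four replicates of at least 40 percent at the single tested concentration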
HIF-1a cs: inhibits HIF-1a reporter, a counter-screen for HIF-2a inhibitors. AID 651589. 72% of 1,800 active. inhibition, % at 18.8 µM. shares compounds with HIF-2a inh. MiaPaCa-2 HIF-1a luciferase reporter, desferoxamine, overnight;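 active = mean inhibition of the reporter signal across four replicates at the single tested dose of 50% or more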
A number is an active result; . = inactive; / = no result shown. In the library only some 4% were active in any assay of this set; here they are far more common.

SMILES	Peg3 prom inh-1	CF NFkB block	TROY signal inh	KKLEB tox	TWEAK-Fn14 inh	HIF-2a inh	Peg3 prom inh-2	HIF-2a conf	HIF-1a cs	others
Cc1ccc(CNC(=O)c2ccc([N+](=O)[O-])o2)cc1	.	.	.	.	.	.	/	/	/
CN(C)S(=O)(=O)c1cccc(NC(=O)CSc2cccc3cccnc23)c1	101.7	.	.	.	.	65.9	92.9	74.9	.
CCCc1ccc(-c2cc(C(=O)NN3CCOCC3)c3ccccc3n2)cc1	.	.	.	.	.	.	/	/	/
Cc1cc2c(cc1C)-n1nnnc1C(N1CCN(CC(=O)NC(C)C)CC1)C(=O)N2 (stereo not given)	/	/	/	/	/	.	/	/	/
CCOC(=O)c1c(N)sc2c(OCC)c(Br)ccc12	.	.	.	.	.	.	/	/	/
CCOC(=O)c1cnc(Nc2nc3ccccc3o2)nc1C	79.0	.	56.1	.	93.5	74.2	68.6	81.2	71.1
CC(C)(C)c1ccc(C(=O)Nc2ccc(O)c3c(=O)cc(-c4cccc(Cl)c4)oc23)cc1	.	.	.	.	.	.	/	/	/
CC(C)c1ccc(/C=N/Nc2ccc(C(=O)O)cc2)cc1	84.6	.	56.9	.	92.0	80.7	66.9	78.6	.
CN(C)/N=C/c1ccc(OC(=O)c2cccc([N+](=O)[O-])c2)cc1	.	.	.	.	.	.	/	/	/
CN1CCN(C(CNS(=O)(=O)c2ccc([N+](=O)[O-])cc2)c2ccc(F)cc2)CC1 (stereo not given)	.	.	.	.	.	.	/	/	/
Cc1ccc(/C=N/Nc2ccc(C(=O)O)cc2)s1	68.7	.	.	.	.	65.4	62.3	81.8	76.3
COC(=O)[C@]12CCCCC=C1N(CCC1=CCCCC1)C(=O)[C@H](CC(=O)N1CCOCC1)C2	/	/	.	/	.	.	/	/	/
O=C(O)c1ccc(N/N=C/c2cc(Br)cs2)cc1	.	.	.	.	.	.	/	/	/
COc1cc(CNC(=O)c2cc(-c3cc(Cl)ccc3C)n[nH]2)cc(OC)c1	.	.	.	.	.	.	/	/	/
COc1ccc(/C=C/c2nc3ccccc3n2C)cc1	68.3	.	.	-53.2	76.0	49.2	78.3	88.8	90.9
CCOC(=O)C1=C(C)N=c2s/c(=C3\C(=O)Nc4ccccc43)c(=O)n2C1c1ccc2c(c1)OCO2 (stereo not given)	.	.	.	.	.	.	/	/	/
COCCn1c(N)c(C(=O)NCC2CCCO2)c2nc3ccccc3nc21 (stereo not given)	.	.	.	.	.	.	/	/	/
COc1ccc(-c2cc3nc(C)n(N)c(=O)c3s2)cc1	95.2	.	81.1	.	100.5	86.8	94.9	/	/	Mdm2-MdmX confirm=95.2
CCCN(CC(=O)Nc1ccccc1C)C(=O)CCl	63.7	.	.	.	.	.	46.0	/	/	Mdm2-MdmX confirm=95.5
Cc1ccc(/C=C/C(=O)Nc2ccc(S(=O)(=O)Nc3onc(C)c3C)cc2)cc1	.	.	.	.	.	.	/	/	/
CCOC(=O)c1c(SCCN2CCCCC2)n(-c2ccccc2)c(=S)n(-c2ccccc2)c1=O	108.1	.	.	.	.	87.4	99.0	67.7	100.6
Cc1ccc(C(=O)NCCc2cccs2)cc1	62.2	.	69.1	.	84.9	43.9	44.3	62.1	57.3
CCOC(=O)c1c(NC(C)=O)sc2c(OCC(O)CNC(C)(C)C)c(Br)ccc12 (stereo not given)	108.1	.	.	.	.	.	98.6	/	/	Mdm2-MdmX confirm=103.0
COc1cc(OCc2ccccc2)c(CC(=O)O)c([N+](=O)[O-])c1	.	.	.	.	.	.	/	/	/
Cc1ccc(C(=O)Nc2ncc(C)s2)o1	.	.	.	.	.	.	/	/	/
Cc1nc2cc(-c3ccccc3)sc2c(=O)n1N	90.2	.	79.0	.	95.1	75.2	79.5	88.2	76.8
